These results are taken from PMC11062922 (Nature Chemical Biology, 2023).

Read-outs that look alike come from different tables or passages of the source.

Common to all, as to set-up: species or system human, MV4-11 + K-562 + COLO205 + SK-N-BE2 + OVCAR-8
In assay [1] the test system is AGK. As to conditions: read-out: apparent Kd, n = 1.
The subject of assay [2] is TP53RK. Conditions: read-out: apparent Kd; compound concentrations: 100 nM and 1000 nM (sheet 'Samples'), CATDS: 0.51387141429952199; n = 1.
In assay [3] the test system is AKT1. As to conditions: read-out: apparent Kd, n = 1.
For assay [4], the system named is AKT2. Conditions: read-out: apparent Kd, n = 1.
The test system of assay [5] is AKT3. Conditions: read-out: apparent Kd; compound concentrations:100 nM and 1000 nM (sheet 'Samples'); n = 1.
The test system of assay [6] is ATM. Conditions: read-out: apparent Kd; compound concentrations:100 nM and 1000 nM (sheet 'Samples'); n = 1.
Assay [7] relates to CAMK4. Conditions: read-out: apparent Kd; compound concentrations:100 nM and 1000 nM (sheet 'Samples'); n = 1.
The subject of assay [8] is JAK2. As to conditions: read-out: apparent Kd; compound concentrations:100 nM and 1000 nM (sheet 'Samples'); n = 1.
Assay [9] relates to MAP2K1. As to conditions: read-out: apparent Kd, n = 1.
Assay [10] has as its system NQO1. Conditions: read-out: apparent Kd, n = 1.
In assay [11] the test system is PRKCD. As to conditions: read-out: apparent Kd; compound concentrations:100 nM and 1000 nM (sheet 'Samples'); n = 1.
The subject of assay [12] is PRKCQ. As to conditions: read-out: apparent Kd; compound concentrations: 100 nM and 1000 nM (sheet 'Samples'), CATDS: 0.49835750263786499; n = 1.
In assay [13] the test system is PRKCZ. As to conditions: read-out: apparent Kd; compound concentrations:100 nM and 1000 nM (sheet 'Samples'); n = 1.
Assay [14] deals with RIOK2. As to conditions: read-out: apparent Kd; compound concentrations:100 nM and 1000 nM (sheet 'Samples'); n = 1.
Assay [15] concerns TTN. Conditions: read-out: apparent Kd; compound concentrations:100 nM and 1000 nM (sheet 'Samples'); n = 1.
In assay [16] the test system is CDK6. As to conditions: read-out: apparent Kd; compound concentrations: 100 nM and 1000 nM (sheet 'Samples'), CATDS: 0.111886140460168; n = 1.
In assay [17] the test system is EGFR. Conditions: read-out: apparent Kd, n = 1.
Assay [18] concerns MAP2K2. As to conditions: read-out: apparent Kd, compound concentrations: 100 nM and 1000 nM (sheet 'Samples'), n = 1.
Assay [19] concerns PYGL. As to conditions: read-out: apparent Kd; compound concentrations: 100 nM and 1000 nM (sheet 'Samples'), CATDS: 0.12425140919606401; n = 1.
The test system of assay [20] is RIPK2. As to conditions: read-out: apparent Kd; compound concentrations: 100 nM and 1000 nM (sheet 'Samples'), CATDS: 0.17953871866569099; n = 1.
Assay [21] concerns HSP90B1. Conditions: read-out: apparent Kd; compound concentrations:100 nM and 1000 nM (sheet 'Samples'); n = 1.
The test system of assay [22] is MTHFD1. Conditions: read-out: apparent Kd; compound concentrations:100 nM and 1000 nM (sheet 'Samples'); n = 1.
Assay [23] deals with NNT. Conditions: read-out: apparent Kd, n = 1.
Assay [24] deals with CDK17. As to conditions: read-out: apparent Kd; compound concentrations: 100 nM and 1000 nM (sheet 'Samples'), CATDS: 6.2311196568293398E-2; n = 1.
Assay [25] deals with CLK4. As to conditions: read-out: apparent Kd; compound concentrations: 100 nM and 1000 nM (sheet 'Samples'), CATDS: 7.8018331182730397E-2; n = 1.
Assay [26] concerns MAPKAPK2. As to conditions: read-out: apparent Kd; compound concentrations: 100 nM and 1000 nM (sheet 'Samples'), CATDS: 7.7313280603985193E-2; n = 1.
Assay [27] has as its system PIP4K2C. Conditions: read-out: apparent Kd; compound concentrations: 100 nM and 1000 nM (sheet 'Samples'), CATDS: 6.1582136800339998E-2; n = 1.
The subject of assay [28] is PRKAG2. As to conditions: read-out: apparent Kd; compound concentrations: 100 nM and 1000 nM (sheet 'Samples'), CATDS: 7.1492957845938399E-2; n = 1.
The subject of assay [29] is TNIK. As to conditions: read-out: apparent Kd; compound concentrations: 100 nM and 1000 nM (sheet 'Samples'), CATDS: 6.4996238797789693E-2; n = 1.
For assay [30], the system named is VDAC3. As to conditions: read-out: apparent Kd; compound concentrations: 100 nM and 1000 nM (sheet 'Samples'), CATDS: 6.7332646365255294E-2; n = 1.
The mark [31] stands for this setting: compound concentrations:100 nM and 1000 nM (sheet 'Samples').

Take `COC[C@@H](C)N[C@H]1CC[C@H](Nc2cc(-c3cccc(NCC4(C#N)CCOCC4)n3)c(Cl)cn2)CC1` [NVP-2]: the potency estimated from few doses is 2.37 µM in [1] (compound concentrations: 100 nM and 1000 nM (sheet 'Samples'), CATDS: 0.48685778986675599); 2.13 µM in assay [2].
`NCC1CCC(CNc2nc(NCc3ccccc3OC(F)(F)F)ncc2[N+](=O)[O-])CC1` (centres unmarked) [BIRZ0518XX]: the potency estimated from few doses in assay [3] (setting [31]) is 1.96 µM; in [4] (setting [31]), 1.97 µM; in [5], 1.21 µM; in [6], 0.249 µM; in assay [7] it was 1.11 µM; in assay [8], 0.517 µM. The potency estimated from few doses in assay [9] (setting [31]) is 2.28 µM; in assay [10] (setting [31]) it was 1.29 µM; in assay [11], 0.648 µM; in assay [12] it was 0.0403 µM; in assay [13], 2.02 µM; in assay [14] it was 1.91 µM. Besides, in [15], the potency estimated from few doses was 1.03 µM.
As to `Cn1cncc1-c1ccc2ncnc(Nc3ccc(OCc4ccccc4)cc3)c2c1` [GW320571X], the potency estimated from few doses in [4] (compound concentrations: 100 nM and 1000 nM (sheet 'Samples'), CATDS: 0.134297871058083) was 1.18 µM; in assay [16], 1.88 µM; in [17] (compound concentrations: 100 nM and 1000 nM (sheet 'Samples'), CATDS: 0.20286097232099201), 0.545 µM; in [18] (CATDS: 0.118156666202673), 1.61 µM; in assay [10] (compound concentrations: 100 nM and 1000 nM (sheet 'Samples'), CATDS: 0.17840078958021699), 0.676 µM; in [19], 1.42 µM. For the same molecule, in [20], the potency estimated from few doses was 0.668 µM.
Turning to `CS(=O)(=O)CCNCc1ccc(-c2ccc3ncnc(Nc4ccc(OCc5ccccc5)c(Cl)c4)c3c2)o1.Cl` [GW574783B_PKIS1], the potency estimated from few doses in assay [1] (setting [31]) was 1.95 µM; in assay [17] (setting [31]), 0.156 µM; in assay [21], 1.71 µM; in [22], 1.95 µM; in assay [23] (setting [31]), 1.2 µM.
As to `Cc1nnc(-c2ccc(C)c(-c3ccc(C(=O)NCc4ccc(Cl)cc4)cc3)c2)o1` [GW708893X], the potency estimated from few doses is 1.82 µM in [1] (compound concentrations: 100 nM and 1000 nM (sheet 'Samples'), CATDS: 6.7196554082181503E-2); 2.38 µM in assay [3] (compound concentrations: 100 nM and 1000 nM (sheet 'Samples'), CATDS: 5.9892362604304798E-2); 1.22 µM in [4] (compound concentrations: 100 nM and 1000 nM (sheet 'Samples'), CATDS: 8.2030939692010002E-2); 2.16 µM in [24]; 1.34 µM in assay [25]; 1.63 µM in assay [9] (compound concentrations: 100 nM and 1000 nM (sheet 'Samples'), CATDS: 7.0817886716783296E-2). In addition, the potency estimated from few doses was 1.25 µM in assay [18] (CATDS: 8.1065909718248605E-2); 1.37 µM in assay [26]; 1.76 µM in [23] (compound concentrations: 100 nM and 1000 nM (sheet 'Samples'), CATDS: 6.8216764859784895E-2); 0.726 µM in assay [10] (compound concentrations: 100 nM and 1000 nM (sheet 'Samples'), CATDS: 0.112965714749218); 2.22 µM in assay [27]; 1.59 µM in assay [28]. The potency estimated from few doses was 1.96 µM in [29] and 1.81 µM in [30].
